Reference: paper PMC7862700, “An all-to-all approach to the identification of sequence-specific readers for epigenetic DNA modifications on cytosine”

Experiments:
Assay in all cases: DAPPL (digital affinity profiling via proximity ligation, sequencing); 10 mM Tris-HCl pH 7.5, 50 mM NaCl, 1 mM DTT, 4% glycerol, room temperature, 30 min; GST-TFs on glutathione beads, 16-mer random dsDNA library, 0.1% formaldehyde crosslink after washing; high values mean tight binding
Conditions in all cases: protein: recombinant; tags: N-terminal GST; dsDNA, one strand shown
[1] = target: T1, FLI1 (Homo sapiens, UniProt Q01543 1-452)
T1 sequence: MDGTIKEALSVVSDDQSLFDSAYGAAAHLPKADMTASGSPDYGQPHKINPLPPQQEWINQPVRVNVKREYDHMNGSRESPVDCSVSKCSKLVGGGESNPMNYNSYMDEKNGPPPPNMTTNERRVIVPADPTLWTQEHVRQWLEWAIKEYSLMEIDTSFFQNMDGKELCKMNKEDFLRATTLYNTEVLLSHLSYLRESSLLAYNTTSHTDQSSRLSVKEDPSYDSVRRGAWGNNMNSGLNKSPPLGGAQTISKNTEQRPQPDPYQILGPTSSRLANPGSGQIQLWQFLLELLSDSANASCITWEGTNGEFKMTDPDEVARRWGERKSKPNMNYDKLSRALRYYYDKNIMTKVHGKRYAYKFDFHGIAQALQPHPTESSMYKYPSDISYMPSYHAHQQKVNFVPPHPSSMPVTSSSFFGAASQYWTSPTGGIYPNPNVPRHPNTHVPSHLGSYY
Summary of the method: (§1)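 In yeast, human transcription factors were expressed with a GST fusion, then pulled down on glutathione beads and given DNA barcodes. Pooled with a tag-only sample, they were exposed to 200 nmole of a 16-mer random double-stranded DNA library (Tris/NaCl/DTT/glycerol buffer, room temperature, 30 min), washed, crosslinked with 0.1% formaldehyde, proximity-ligated using BsaI/T4 ligase for 1 h at 37 °C, PCR-amplified and read on an Illumina NextSeq500. Each hexamer's frequency of reads for a factor, divided by the matching frequency for the tag-only sample, gives the binding signal.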

[2] = target: T2, ELK1 (Homo sapiens, UniProt P19419 1-428)
T2 sequence: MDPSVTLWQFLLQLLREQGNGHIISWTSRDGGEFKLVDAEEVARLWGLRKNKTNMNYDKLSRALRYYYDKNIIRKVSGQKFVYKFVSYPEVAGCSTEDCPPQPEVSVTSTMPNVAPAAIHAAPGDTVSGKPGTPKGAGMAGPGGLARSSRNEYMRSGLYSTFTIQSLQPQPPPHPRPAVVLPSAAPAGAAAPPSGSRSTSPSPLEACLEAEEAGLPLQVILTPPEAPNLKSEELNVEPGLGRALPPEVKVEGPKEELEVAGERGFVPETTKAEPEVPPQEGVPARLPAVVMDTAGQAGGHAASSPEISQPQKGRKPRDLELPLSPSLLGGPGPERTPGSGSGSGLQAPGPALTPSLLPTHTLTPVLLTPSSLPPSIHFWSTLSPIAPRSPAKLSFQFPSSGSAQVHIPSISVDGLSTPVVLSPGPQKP
Summary of the method: as §1

[3] = target: T3, GABPA (Homo sapiens, UniProt Q06546 1-454)
T3 sequence: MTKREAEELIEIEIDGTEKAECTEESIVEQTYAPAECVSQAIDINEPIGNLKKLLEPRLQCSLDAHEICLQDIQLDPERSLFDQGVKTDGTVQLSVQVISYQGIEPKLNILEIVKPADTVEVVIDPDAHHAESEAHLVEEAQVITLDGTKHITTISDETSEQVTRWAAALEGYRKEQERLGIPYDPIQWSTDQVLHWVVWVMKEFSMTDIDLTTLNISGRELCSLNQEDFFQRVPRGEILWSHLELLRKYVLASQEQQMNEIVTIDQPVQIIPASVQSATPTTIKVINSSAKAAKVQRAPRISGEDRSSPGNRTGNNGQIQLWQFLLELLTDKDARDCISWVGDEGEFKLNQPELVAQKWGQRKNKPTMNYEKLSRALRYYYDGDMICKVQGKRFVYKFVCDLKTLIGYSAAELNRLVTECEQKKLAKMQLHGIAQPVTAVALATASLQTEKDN
Summary of the method: as §1

[4] = target: T4, ERG (Homo sapiens, UniProt P11308 1-479)
T4 sequence: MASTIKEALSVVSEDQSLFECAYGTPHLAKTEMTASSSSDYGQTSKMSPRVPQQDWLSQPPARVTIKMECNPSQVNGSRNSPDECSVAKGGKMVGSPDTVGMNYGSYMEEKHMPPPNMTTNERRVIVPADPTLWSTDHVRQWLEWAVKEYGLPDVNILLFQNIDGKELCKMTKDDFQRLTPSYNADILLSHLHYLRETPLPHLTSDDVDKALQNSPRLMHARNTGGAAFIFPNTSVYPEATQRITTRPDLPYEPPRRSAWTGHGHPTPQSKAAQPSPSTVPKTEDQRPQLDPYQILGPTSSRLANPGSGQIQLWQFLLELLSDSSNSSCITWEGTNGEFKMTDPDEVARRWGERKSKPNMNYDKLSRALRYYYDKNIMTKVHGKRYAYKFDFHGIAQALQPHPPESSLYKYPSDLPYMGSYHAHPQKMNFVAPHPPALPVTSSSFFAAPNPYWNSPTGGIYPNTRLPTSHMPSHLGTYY
Summary of the method: as §1

[5] = target: ELF1 (Homo sapiens, UniProt P32519 1-619)
ELF1, sequence (P32519 whole entry): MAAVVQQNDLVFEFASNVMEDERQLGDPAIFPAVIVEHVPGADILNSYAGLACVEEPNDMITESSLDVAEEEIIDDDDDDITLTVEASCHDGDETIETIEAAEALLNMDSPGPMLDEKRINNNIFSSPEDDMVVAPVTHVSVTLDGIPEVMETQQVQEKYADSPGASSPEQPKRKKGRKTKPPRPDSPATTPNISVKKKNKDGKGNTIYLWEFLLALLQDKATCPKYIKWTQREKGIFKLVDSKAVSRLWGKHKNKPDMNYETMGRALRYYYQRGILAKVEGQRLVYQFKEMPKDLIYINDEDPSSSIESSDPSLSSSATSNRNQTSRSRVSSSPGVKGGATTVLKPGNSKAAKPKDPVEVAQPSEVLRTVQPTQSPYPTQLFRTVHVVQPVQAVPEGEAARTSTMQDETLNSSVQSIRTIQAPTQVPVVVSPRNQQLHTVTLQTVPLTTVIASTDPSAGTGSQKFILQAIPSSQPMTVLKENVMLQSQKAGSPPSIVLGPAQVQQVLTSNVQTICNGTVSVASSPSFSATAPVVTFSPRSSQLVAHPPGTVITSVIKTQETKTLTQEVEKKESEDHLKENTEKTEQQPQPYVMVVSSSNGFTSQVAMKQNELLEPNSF
Summary of the method: as §1

[6] = target: T5, EHF (Homo sapiens, UniProt Q9NZC4 1-300)
T5 sequence: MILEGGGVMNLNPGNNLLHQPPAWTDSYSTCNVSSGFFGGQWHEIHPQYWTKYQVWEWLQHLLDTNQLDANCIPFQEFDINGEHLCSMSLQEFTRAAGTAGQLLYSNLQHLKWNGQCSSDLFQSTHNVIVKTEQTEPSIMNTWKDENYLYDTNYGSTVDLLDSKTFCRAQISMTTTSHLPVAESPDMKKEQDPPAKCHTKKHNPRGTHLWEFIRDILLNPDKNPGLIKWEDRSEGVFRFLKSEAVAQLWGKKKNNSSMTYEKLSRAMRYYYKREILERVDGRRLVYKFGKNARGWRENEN
Summary of the method: as §1

[7] = target: SPI1 (Homo sapiens, UniProt P17947 1-270)
Summary of the method: as §1

[8] = target: SPIB (Homo sapiens, UniProt Q01892 1-262)
SPIB, sequence (Q01892 whole entry): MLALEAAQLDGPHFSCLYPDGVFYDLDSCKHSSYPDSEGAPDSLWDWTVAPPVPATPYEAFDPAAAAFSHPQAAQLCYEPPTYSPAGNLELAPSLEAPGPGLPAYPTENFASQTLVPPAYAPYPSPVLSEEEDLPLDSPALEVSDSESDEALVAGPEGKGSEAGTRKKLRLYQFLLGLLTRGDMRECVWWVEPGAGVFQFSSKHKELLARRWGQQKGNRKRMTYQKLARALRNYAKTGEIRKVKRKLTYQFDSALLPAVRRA
Summary of the method: as §1

[9] = target: T6, ELK3 (Homo sapiens, UniProt P41970 1-407)
T6 sequence: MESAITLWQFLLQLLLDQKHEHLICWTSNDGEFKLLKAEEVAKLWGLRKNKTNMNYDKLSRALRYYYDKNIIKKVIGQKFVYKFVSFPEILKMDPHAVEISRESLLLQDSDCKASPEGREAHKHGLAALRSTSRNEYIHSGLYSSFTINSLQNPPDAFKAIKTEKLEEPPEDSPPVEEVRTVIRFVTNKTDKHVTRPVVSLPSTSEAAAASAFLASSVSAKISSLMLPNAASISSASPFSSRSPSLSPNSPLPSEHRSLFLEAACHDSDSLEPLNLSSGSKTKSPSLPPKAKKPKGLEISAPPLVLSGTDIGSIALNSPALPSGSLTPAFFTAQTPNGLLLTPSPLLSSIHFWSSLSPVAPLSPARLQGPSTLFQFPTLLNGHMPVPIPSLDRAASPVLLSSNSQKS
Summary of the method: as §1

ACTTCT was tested, and the binding signal [1] was 1.49 fold enrichment (6-mer frequency, TF over GST control), the binding signal [2] was 1.53 fold enrichment (6-mer frequency, TF over GST control) and the binding signal [3] was 1.5 fold enrichment (6-mer frequency, TF over GST control). For the same sequence, the binding signal [4] was 1.43 fold enrichment (6-mer frequency, TF over GST control), the binding signal [5] was 1.52 fold enrichment (6-mer frequency, TF over GST control) and the binding signal [6] was 1.56 fold enrichment (6-mer frequency, TF over GST control). For the same sequence, the binding signal [7] was 1.62 fold enrichment (6-mer frequency, TF over GST control), the binding signal [8] was 1.45 fold enrichment (6-mer frequency, TF over GST control) and the binding signal [9] was 1.48 fold enrichment (6-mer frequency, TF over GST control).
